# From PubChem BioAssay (NCATS)
# Several values for one entry are separate records, joined by “and”; a condition that tells them apart may be missing. Identical values can stand only once. Records with an inconclusive call do not appear. Some compounds were tested as several samples or in several runs, with calls that do not always agree. Activity calls are given as the source filed them. The call rests on the fitted dose curve; in most records, active means well fitted curve in the direction sought with a large enough effect; inconclusive means small, poorly fitted or top-dose-only effect, or another doubt; inactive means no such curve, though single readings can be large; an effect the other way counts as inactive or inconclusive.
# Key:
# [1] = Primary qHTS for inhibitors of nuclear receptor binding SET domain protein 2 (NSD2) in an isogenic RCH-ACV NSD2 p.E1099K mutant (9B) (AID 1645876); further: nearly all actives have a fitted effect of over 70% in size; further: potency means the concentration at half of the fitted maximal effect
# [2] = Primary qHTS for inhibitors of nuclear receptor binding SET domain protein 2 (NSD2) in an RCH-ACV wild type WT cells (2C) (AID 1645877); further: nearly all actives have a fitted effect of over 70% in size; further: potency means the concentration at half of the fitted maximal effect
# [3] = target: Catechol O-methyltransferase (Homo sapiens) (UniProt P21964); experiment: Confirmatory Screen for Target Class Profiling of Small Molecule Inhibitors of Methyltransferases (AID 1745852); conditions: MTase-Glo luminescence, SAH detection, recombinant enzyme; measured here: COMT max response; stronger effect = lower value
# Sequence of Catechol O-methyltransferase (Homo sapiens) (P21964 whole entry, looked up): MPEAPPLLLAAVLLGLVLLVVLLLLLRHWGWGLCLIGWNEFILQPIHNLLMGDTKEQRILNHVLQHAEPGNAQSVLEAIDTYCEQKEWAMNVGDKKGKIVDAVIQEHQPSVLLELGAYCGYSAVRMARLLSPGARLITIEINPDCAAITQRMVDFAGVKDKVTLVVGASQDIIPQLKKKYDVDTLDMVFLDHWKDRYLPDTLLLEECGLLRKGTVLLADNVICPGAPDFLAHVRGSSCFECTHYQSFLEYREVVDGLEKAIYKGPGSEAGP
SMILES,Potency [1],Potency [2],activity [3] [%]
CO[C@H]1C(=O)[C@]2(C)[C@@H](OC)C[C@H]3OC[C@@]3(OC(C)=O)[C@H]2[C@H](OC(=O)c2ccccc2)[C@]2(O)C[C@H](OC(=O)[C@H](O)[C@@H](NC(=O)OC(C)(C)C)c3ccccc3)C(C)=C1C2(C)C,0.003 µM (active),0.0026 µM (active),
CC(=O)N(C)C1(c2ccccc2)CCN(CCC[C@]2(c3ccc(Cl)c(Cl)c3)CCCN(C(=O)c3ccccc3)C2)CC1,7.28 µM (active),5.78 µM (active),-5.14
CC(=O)Nc1ccc([C@H](C)C(=O)Nc2ncc(C(C)C)s2)cc1,2.63 µM (active),2.35 µM (active),
O=C1c2ccccc2-[n+]2ccc3c([nH]c4ccccc43)c21,1.32 µM (active),1.32 µM (active),
CC(C)(C(=O)NCC(F)(F)C(F)(F)F)C(=O)N[C@@H]1C(=O)Nc2ccccc2-c2ccccc21,,inactive,
COc1cc(N2CCC(N3CCN(C)CC3)CC2)ccc1Nc1ncc(Cl)c(Nc2ccccc2S(=O)(=O)C(C)C)n1,1.29 µM (active) and 3.72 µM (active),649 nM (active) and 1.48 µM (active),-29.5
CC(C)[C@H](CO)Nc1nc(Nc2ccc(C(=O)O)c(Cl)c2)c2ncn(C(C)C)c2n1,inactive,inactive,
CC1(C)CCC(CN2CCN(c3ccc(C(=O)NS(=O)(=O)c4ccc(NCC5CCOCC5)c([N+](=O)[O-])c4)c(Oc4cnc5[nH]ccc5c4)c3)CC2)=C(c2ccc(Cl)cc2)C1,11.2 µM (active) and inactive,12.6 µM (active) and inactive,-3.58
O=c1cc(N2CCOCC2)oc2c(-c3cccc4c3sc3ccccc34)cccc12,3.32 µM (active),2.63 µM (active),
CN1CCN(CCOc2cc(OC3CCOCC3)c3c(Nc4c(Cl)ccc5c4OCO5)ncnc3c2)CC1,3.25 µM (active) and 2.63 µM (active),5.15 µM (active) and 2.95 µM (active),-14.1
NC(=O)c1cnc(-c2ccc(C3(N)CCC3)cc2)c(-c2ccccc2)c1,2.95 µM (active) and 459 nM (active),,-7.58
O=C(Nc1cc(Cl)cc2c1[nH]c1cnccc12)c1cccnc1,inactive,inactive,
CC(C)=CC[C@@H](O)C1=CC(=O)c2c(O)ccc(O)c2C1=O,23.5 µM (active),20.9 µM (active),
NC1CCC(Nc2nc(Nc3ccc(C(=O)N4CCCCC4)cc3)c3ncn(-c4cccc(F)c4)c3n2)CC1 (stereo unspecified),1.84 µM (active),2.06 µM (active),
O=C(NOCC(O)CO)c1cc(Br)c(F)c(F)c1Nc1ccc(I)cc1F (stereo unspecified),,20.9 µM (active),
N[C@@]1(C(=O)O)CS(=O)(=O)[C@H]2[C@H](C(=O)O)[C@H]21,inactive,inactive,
Cc1ccc(F)c(NC(=O)Nc2ccc(-c3cccc4[nH]nc(N)c34)cc2)c1,10.5 µM (active),8.33 µM (active),
c1cc(-c2sc(-c3ccncc3)c(-c3ccncc3)c2-c2ccncc2)ccn1,inactive,inactive,
CO[C@@H](C(=O)N1Cc2[nH]nc(NC(=O)c3ccc(N4CCN(C)CC4)cc3)c2C1)c1ccccc1,73.1 nM (active) and 118 nM (active),58 nM (active) and 52.5 nM (active),
CC#CCn1c(N2CCC[C@@H](N)C2)nc2c1c(=O)n(Cc1nc(C)c3ccccc3n1)c(=O)n2C,inactive,inactive,
CN(C)Cc1ccc(-c2nc3cccc4c3n2CCNC4=O)cc1,11.8 µM (active),7.42 µM (active),
NS(=O)(=O)c1cccc2c1C(=O)c1cccc(O)c1C2=O,1.66 µM (active),0.742 µM (active),
